This note sets out measurements from PubChem BioAssay (NCI).

SMILES strings stand for the structures. This is part of a sample that, as a whole, favours compounds with a hit. Of some 79,000 tested, about 15% had one in any assay. Values without a mark were called inactive. The source made the active and inactive calls. Cut-off read from the data, not from the text of the source: active = growth inhibition above about 70%; inactive = the rest.

The first experiment is described as follows: NCI Yeast Anticancer Drug Screen. Data for the rad50 strain (AID 155).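 Note: 0% = growth of vehicle-only cultures of the same strain.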 The conditions noted are these: S. cerevisiae rad50 strain growth inhibition; at 50.0 µM; active compounds read high. An outline of the steps: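 Readout: growth inhibition relative to vehicle-treated cultures. Compound exposure was carried out in a genetically defined yeast strain deficient in DNA damage repair.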
Take `Cc1cc(SCC(=O)c2ccc(Cl)cc2)cc(C)[o+]1`: the growth inhibition was 95.8% (active).

Take `Cn1cnc([N+](=O)[O-])c1Sc1nc2ccccc2s1`: the growth inhibition was 91.3% (active).

Regarding `CCOC(=S)SSC(=S)NCCNC(=S)SSC(=S)OCC`, the growth inhibition was 70.7% (active).

As to `Cc1nc(C)c(C(=O)NNC(=O)C[N+](C)(C)C)cc1C(=O)NNC(=O)C[N+](C)(C)C`, the growth inhibition is -23.2%.

`CC/C(=C(\CC)c1ccc(O)c(CN(CC)CC)c1)c1ccc(OC)cc1`: the growth inhibition was 99.4% (active).

With `CC(C)N(C(=O)CC1(O)CCCCC1)C(C)C`, the growth inhibition was -0.25%.

Take `CCCCN(CCCC)CC(O)c1cc(-c2ccc(Cl)cc2)nc2cc(C)ccc12` (stereo not given): the growth inhibition was 99.2% (active).

Consider `C/C(=C\c1ccccc1Cl)c1ccccn1`, for which the growth inhibition was 86.2% (active).

In the case of `O=C(OC1C2CCC2C2CC21)c1cc([N+](=O)[O-])cc([N+](=O)[O-])c1` (stereo not given), the growth inhibition was 10.9%.

`O=c1[nH]c2c([N+](=O)[O-])cc(Cl)cc2nc1/C=C(\O)c1ccc(F)cc1`: the growth inhibition is 71.1% (active).

Turning to `CC(=O)N[C@H]1CC[C@H]2[C@@H]3CCC4=CC(=O)CC[C@]4(C)[C@H]3CC[C@]12C`, the growth inhibition is 33.2%.

As for `CC12OC(=O)C(C(N)=O)=C1C=C(c1ccccc1)CC2c1ccccc1` (stereo not given), the growth inhibition is 65%.

On to `Cn1c2nc(-[n+]3ccccc3)nc-2c([O-])n(C)c1=O`, for which the growth inhibition is -15.8%.

In the case of `COc1cc(NCCCCCCCC2CCCCN2)c2ncccc2c1` (stereo not given), the growth inhibition was 86.2% (active).

Regarding `Nc1ncnc(N2CCOCC2)c1N`, the growth inhibition was 11.7%.

Take `CCCCCCCCCCCCNCC(=O)O`: the growth inhibition was 92.9% (active).

As for `O=C(O)C1C2CC3CC(C2)CC1C3` (stereo not given), the growth inhibition is 20%.

Turning to `CC(=O)OC1CCC2(C)C(=CCC3C2CCC2(C)C3CC(C(N)=O)C2C(C)=O)C1` (stereo not given), the growth inhibition is 49%.

On to `CC1(C)CC(=N/O)/C(=N/O)C(=N\NC(N)=S)/C1`, for which the growth inhibition was 69.9%.

On to `CCCCCCCCCCCCCCCCCC1=NCCN1`, for which the growth inhibition was 54%.

As to `O=c1c2ccccc2c2ccccc2c(=O)n1-c1cc2c3ccccc3ccc2c2ccccc12`, the growth inhibition was -16.2%.

The next experiment can be described thus: NCI Yeast Anticancer Drug Screen. Data for the mec2-1 strain (AID 157). The conditions noted are these: S. cerevisiae mec2-1 strain, at 5.0 µM (retest, dose inferred, filed as 0.5), active compounds read high. Put shortly:
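Cells of the genetically defined mec2-1 yeast strain are incubated with test compound. Inhibition of growth is calculated against vehicle-treated controls.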
Turning to `CC(CC(C#CCN(C)C)N(C)C)CC(C)(C)C` (stereo not given), the growth inhibition is 1%.

`CCCCCCCCCCNC(=O)C[n+]1cccc(C(=O)NCc2ccccc2)c1`: the growth inhibition was -1%.

Take `Cc1ccc(N2C(N)=C(C#N)C(C#N)(C#N)C2c2ccccc2)cc1` (stereo not given): the growth inhibition is 26%.

As for `O=[N+]([O-])c1cccc(Cl)c1C(Nc1nncs1)Nc1nncs1`, the growth inhibition was 7%.

`CCCC(C(=O)OCCNC1CCCCC1)c1ccccc1` (stereo not given): the growth inhibition was -13%.

Consider `BrCc1ccc([Si](c2ccccc2)(c2ccccc2)c2ccc(CBr)cc2)cc1`, for which the growth inhibition is 14%.

For `CCCCC(O)(c1ccccc1)C(O)(c1ccccc1)c1c(F)c(F)c(F)c(F)c1F` (stereo not given), the growth inhibition was -3%.

For `C/C=C\C=N\NC(N)=S`, the growth inhibition was -3%.

As to `NCCc1ccc2oc3cc(=O)c4ccccc4c-3nc2c1`, the growth inhibition was -1%.

As to `CC(C)=CCc1ccc(O)cc1`, the growth inhibition is 5%.

Turning to `CCCCCCCCCCCCCC/[N+]([O-])=C/c1ccc([N+](=O)[O-])o1`, the growth inhibition is 2%.

With `Fc1ccc(CSC(=S)Nc2ccc(Br)cc2)cc1`, the growth inhibition is 8%.

Take `C/C(=N\NC(=S)N1CCN(C2CCCCC2)CC1)c1ccccn1`: the growth inhibition is -14%.

As to `Cc1ccccc1N=Nc1sc(N)nc1-c1ccccc1`, the growth inhibition was 8%.

In the case of `CN(c1ccc(C(N)=O)cc1)c1c(O)c2ccccc2[nH]c1=O`, the growth inhibition was -1%.

As for `Fc1ccc(CSC(=S)Nc2cccc(C(F)(F)F)c2)cc1`, the growth inhibition was 9%.

`COc1ccccc1C(C)c1ccc2ccccc2c1C(=O)O` (stereo not given): the growth inhibition was 2%.

Turning to `CNC(=O)OCc1c(-c2ccccc2)c(-c2ccccc2)n(-c2ccc(OC)cc2)c1COC(=O)NC`, the growth inhibition was 18%.

For `Cc1cc(SCC(=O)c2ccc(Cl)cc2)cc(C)[o+]1`, the growth inhibition was -1%.

Regarding `Cn1cnc([N+](=O)[O-])c1Sc1nc2ccccc2s1`, the growth inhibition was 38%.

With `CCOC(=S)SSC(=S)NCCNC(=S)SSC(=S)OCC`, the growth inhibition was 4%.

Regarding `Cc1nc(C)c(C(=O)NNC(=O)C[N+](C)(C)C)cc1C(=O)NNC(=O)C[N+](C)(C)C`, the growth inhibition was 18%.

Take `CC/C(=C(\CC)c1ccc(O)c(CN(CC)CC)c1)c1ccc(OC)cc1`: the growth inhibition is 15%.

Take `CC(C)N(C(=O)CC1(O)CCCCC1)C(C)C`: the growth inhibition is -5%.

In the case of `CCCCN(CCCC)CC(O)c1cc(-c2ccc(Cl)cc2)nc2cc(C)ccc12` (stereo not given), the growth inhibition is 17%.

As for `C/C(=C\c1ccccc1Cl)c1ccccn1`, the growth inhibition was 2%.

As to `O=C(OC1C2CCC2C2CC21)c1cc([N+](=O)[O-])cc([N+](=O)[O-])c1` (stereo not given), the growth inhibition is 4%.

For the molecule `O=c1[nH]c2c([N+](=O)[O-])cc(Cl)cc2nc1/C=C(\O)c1ccc(F)cc1`, the growth inhibition was -6%.

For the molecule `CC(=O)N[C@H]1CC[C@H]2[C@@H]3CCC4=CC(=O)CC[C@]4(C)[C@H]3CC[C@]12C`, the growth inhibition is -11%.

`CC12OC(=O)C(C(N)=O)=C1C=C(c1ccccc1)CC2c1ccccc1` (stereo not given): the growth inhibition was 12%.

Regarding `Cn1c2nc(-[n+]3ccccc3)nc-2c([O-])n(C)c1=O`, the growth inhibition was 3%.

Consider `COc1cc(NCCCCCCCC2CCCCN2)c2ncccc2c1` (stereo not given), for which the growth inhibition was 6%.

With `Nc1ncnc(N2CCOCC2)c1N`, the growth inhibition is 0%.

With `CCCCCCCCCCCCNCC(=O)O`, the growth inhibition was 1%.

As for `O=C(O)C1C2CC3CC(C2)CC1C3` (stereo not given), the growth inhibition was 8%.

Regarding `CC(=O)OC1CCC2(C)C(=CCC3C2CCC2(C)C3CC(C(N)=O)C2C(C)=O)C1` (stereo not given), the growth inhibition was 1%.

`CC1(C)CC(=N/O)/C(=N/O)C(=N\NC(N)=S)/C1`: the growth inhibition is -2%.

With `CCCCCCCCCCCCCCCCCC1=NCCN1`, the growth inhibition is -4%.

With `O=c1c2ccccc2c2ccccc2c(=O)n1-c1cc2c3ccccc3ccc2c2ccccc12`, the growth inhibition was -11%.
